Experimental data taken from PubChem BioAssay AID1159580 (chemical genetic matrix, 2015).
Hit rate of the full screen: of about 5,500 compounds, about 2,000 (36%) were called active. Another 18% or so got no clear call; they are omitted. Rule as the data show it: active = normalized growth mostly below about 0.91 (no sharp cut-off); inconclusive = no clear call, values can overlap the other calls; inactive = mostly above about 0.92. The list shows a part of the results.

Test: chemical genetic growth profiling, strain panel (AID 1159580);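 also: tested at 20 µM; growth read once vehicle control cultures reached saturation at 30 °C; 1 = growth at the plate median or of vehicle wells; lower values mean less growth of the strain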
Details: growth OD

Measured: normalized growth

CCN(CC)CCNC(=O)c1cc(Br)c(N)cc1OC
inactive: S. cerevisiae deletion strains, locus YJR043C, strain POL32, hits give low values 0.917 | S. cerevisiae deletion strains, locus YJR066W, strain TOR1, hits give low values 0.933 | S. cerevisiae deletion strains, locus YKL009W, strain mrt4, hits give low values 0.955 | S. cerevisiae deletion strains, locus YKL068W, hits give low values 0.989 | S. cerevisiae deletion strains, locus YKL085W, strain MDH1 (second series), hits give low values 0.993 | S. cerevisiae deletion strains, locus YKL085W, strain MDH1, hits give low values 0.993 | S. cerevisiae deletion strains, locus YKL160W, strain elf1, hits give low values 0.985 | S. cerevisiae deletion strains, locus YKL190W, strain CNB1, hits give low values 0.982 | S. cerevisiae deletion strains, locus YKR001C, strain vps1, hits give low values 0.984 | S. cerevisiae deletion strains, locus YKR026C, strain gcn3, hits give low values 0.971 | S. cerevisiae deletion strains, locus YKR091W, strain srl3, hits give low values 0.99 | S. cerevisiae deletion strains, locus YLL001W, strain dnm1, hits give low values 1 | S. cerevisiae deletion strains, locus YLL026W, hits give low values 0.99 | S. cerevisiae deletion strains, locus YLL041C, strain sdh2, hits give low values 0.98 | S. cerevisiae deletion strains, locus YLR027C, strain aat2, hits give low values 0.992 | S. cerevisiae deletion strains, locus YLR039C, strain RIC1, hits give low values 0.974 | S. cerevisiae deletion strains, locus YLR058C, strain SHM2, hits give low values 0.971 | S. cerevisiae deletion strains, locus YLR102C, strain apc9, hits give low values 0.991 | S. cerevisiae deletion strains, locus YLR113W, strain HOG1, hits give low values 1.01 | S. cerevisiae deletion strains, locus YLR221C, strain rsa3, hits give low values 0.992 | S. cerevisiae deletion strains, locus YLR258W, strain gsy2, hits give low values 0.991 | S. cerevisiae deletion strains, locus YLR262C, strain YPT6 (second series), hits give low values 1.02 | S. cerevisiae deletion strains, locus YLR262C, strain YPT6, hits give low values 0.958 | S. cerevisiae deletion strains, locus YLR268W, strain sec22, hits give low values 0.983 | S. cerevisiae deletion strains, locus YLR320W, strain mms22, hits give low values 1.01 | S. cerevisiae deletion strains, locus YLR330W, strain CHS5, hits give low values 1 | S. cerevisiae deletion strains, locus YLR342W, strain FKS1 (second series), hits give low values 1.08 | S. cerevisiae deletion strains, locus YLR342W, strain FKS1, hits give low values 0.991 | S. cerevisiae deletion strains, locus YLR357W, strain rsc2, hits give low values 0.974 | S. cerevisiae deletion strains, locus YLR370C, strain arc18, hits give low values 0.994 | S. cerevisiae deletion strains, locus YLR371W, strain rom2, hits give low values 0.995 | S. cerevisiae deletion strains, locus YLR384C, strain iki3, hits give low values 0.991 | S. cerevisiae deletion strains, locus YLR418C, strain cdc73, hits give low values 1.04 | S. cerevisiae deletion strains, locus YML016C, strain PPZ1, hits give low values 0.994 | S. cerevisiae deletion strains, locus YML032C, strain rad52, hits give low values 0.968 | S. cerevisiae deletion strains, locus YML120C, strain ndi1, hits give low values 0.99 | S. cerevisiae deletion strains, locus YML124C, strain tub3, hits give low values 0.98 | S. cerevisiae deletion strains, locus YMR058W, strain fet3, hits give low values 0.982 | S. cerevisiae deletion strains, locus YMR078C, strain ctf18, hits give low values 0.988 | S. cerevisiae deletion strains, locus YMR125W, strain sto1, hits give low values 0.975 | S. cerevisiae deletion strains, locus YMR129W, hits give low values 0.986 | S. cerevisiae deletion strains, locus YMR205C, strain PFK2, hits give low values 1.03 | S. cerevisiae deletion strains, locus YMR223W, strain ubp8, hits give low values 1.02 | S. cerevisiae deletion strains, locus YMR231W, strain pep5, hits give low values 1 | S. cerevisiae deletion strains, locus YMR307W, strain GAS1, hits give low values 1.07 | S. cerevisiae deletion strains, locus YNL067W, strain RPL9B, hits give low values 0.964 | S. cerevisiae deletion strains, locus YNL071W, strain lat1, hits give low values 0.987 | S. cerevisiae deletion strains, locus YNL153C, strain GIM3, hits give low values 0.961 | S. cerevisiae deletion strains, locus YNL183C, strain NPR1, hits give low values 0.956 | S. cerevisiae deletion strains, locus YNL209W, strain ssb2, hits give low values 0.988 | S. cerevisiae deletion strains, locus YNL233W, strain BNI4, hits give low values 0.957 | S. cerevisiae deletion strains, locus YNL248C, strain rpa49, hits give low values 0.969 | S. cerevisiae deletion strains, locus YNL250W, strain rad50, hits give low values 0.986 | S. cerevisiae deletion strains, locus YNL271C, strain bni1, hits give low values 0.988 | S. cerevisiae deletion strains, locus YNL298W, strain CLA4, hits give low values 0.985 | S. cerevisiae deletion strains, locus YNL307C, strain MCK1, hits give low values 0.981 | S. cerevisiae deletion strains, locus YNL322C, strain KRE1 (second series), hits give low values 0.987 | S. cerevisiae deletion strains, locus YNR049C, strain mso1, hits give low values 0.969 | S. cerevisiae deletion strains, locus YNR052C, strain pop2, hits give low values 0.992 | S. cerevisiae deletion strains, locus YOL006C, strain TOP1, hits give low values 0.879 | S. cerevisiae deletion strains, locus YOL012C, strain htz1 1.14 | S. cerevisiae deletion strains, locus YOL147C, strain pex11, hits give low values 0.989 | S. cerevisiae deletion strains, locus YOR001W, strain rrp6, hits give low values 0.966 | S. cerevisiae deletion strains, locus YOR061W, strain CKA2, hits give low values 0.97 | S. cerevisiae deletion strains, locus YOR069W, strain VPS5, hits give low values 0.992 | S. cerevisiae deletion strains, locus YOR070C, strain gyp1, hits give low values 0.996 | S. cerevisiae deletion strains, locus YOR080W, strain dia2, hits give low values 0.975 | S. cerevisiae deletion strains, locus YOR083W, strain WHI5, hits give low values 0.978 | S. cerevisiae deletion strains, locus YOR106W, strain vam3, hits give low values 0.992 | S. cerevisiae deletion strains, locus YOR136W, strain idh2, hits give low values 0.977 | S. cerevisiae deletion strains, locus YOR144C, strain elg1, hits give low values 0.998 | S. cerevisiae deletion strains, locus YOR184W, strain ser1, hits give low values 0.987 | S. cerevisiae deletion strains, locus YOR231W, strain MKK1, hits give low values 0.96 | S. cerevisiae deletion strains, locus YOR265W, strain rbl2, hits give low values 0.996 | S. cerevisiae deletion strains, locus YOR270C, strain vph1, hits give low values 1.01 | S. cerevisiae deletion strains, locus YOR290C, strain snf2, hits give low values 0.956 | S. cerevisiae deletion strains, locus YOR316C, strain cot1, hits give low values 0.975 | S. cerevisiae deletion strains, locus YPL051W, strain arl3, hits give low values 0.981 | S. cerevisiae deletion strains, locus YPL078C, strain atp4, hits give low values 0.975 | S. cerevisiae deletion strains, locus YPL106C, strain sse1, hits give low values 0.965 | S. cerevisiae deletion strains, locus YPL240C, strain hsp82, hits give low values 0.98 | S. cerevisiae deletion strains, locus YPL256C, strain CLN2, hits give low values 0.963 | S. cerevisiae deletion strains, locus YPR119W, strain clb2, hits give low values 0.99 | S. cerevisiae deletion strains, locus YPR141C, strain kar3, hits give low values 0.99 | S. cerevisiae deletion strains, locus YPR163C, strain tif3, hits give low values 0.998 | S. cerevisiae deletion strains, locus YPR167C, strain met16, hits give low values 0.991 | S. cerevisiae deletion strains, strain wtn01, hits give low values 1.03 | S. cerevisiae strains, strain wild type, hits give low values 0.987
